Source: PubChem BioAssay AID1117319 (Southern Research Institute, 2015)
Where “and” joins values, the source holds several entries; their conditions need not be identical. Equal entries are not always repeated. In all, about 260,000 compounds went through this assay and about 1,500 (0.58%) were called active. Inconclusive results (about 5%) are left out.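 Rule for the calls: active = inhibition above a set limit at one or more doses, reproduced on every date tested; inconclusive = results disagree between test dates, or hit never tested in dose response; inactive = the rest.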 These entries were drawn from the full list. Results with a measured potency or affinity are listed apart.

What follows are compounds tested against Virion infectivity factor (Human immunodeficiency virus type 1 group M subtype B (isolate BH10)) + Virion infectivity factor (Human immunodeficiency virus type 1 group M subtype B (isolate BRU/LAI)) + Virion infectivity factor (Human immunodeficiency virus type 1 group M subtype B (isolate PCV12)) + Virion infectivity factor (Human immunodeficiency virus type 1 group M subtype B (isolate HXB2)) + DNA dC->dU-editing enzyme APOBEC-3G (Homo sapiens) (UniProt P69720+P69721+P69722+P69723+Q9HC16) (assay: HIV-1 Vif–A3G interaction blockers – biochemical, TR-FRET, GST-Vif 1-94, biotin-A3G peptide, dose response retest, primary screen (AID 1117319;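 note: Vif residues 1-94 fused to GST binding biotinylated APOBEC3G peptide 110-148; 0% = full assay without inhibitor and 100% = GST in place of GST-Vif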)). Conditions: TR-FRET GST-Vif / biotin-A3G peptide binding; active compounds read high.

inhibition, inactive:
Cc1cc(C)c(S(=O)(=O)N2CCCCC2)cc1N(C)S(=O)(=O)c1ccc(Cl)cc1 17.4% and -11.3%
Cc1cc(C)c(S(=O)(=O)N2CCCCC2)c(C)c1N(C)S(=O)(=O)c1ccccc1 -2.38%
CN(C)N1C(N)=C(C#N)C(c2cccnc2)C2=C1CC(C)(C)CC2=O (stereo not drawn) -8.23%
COc1cc(C2C(C#N)=C(N)N(N(C)C)C3=C2C(=O)CCC3)ccc1O (stereo not drawn) 3.96%
CN(C)N1C(N)=C(C#N)C(c2ccccc2)C2=C1CCCC2=O (stereo not drawn) 9.57%
Cc1ccc(C2C(C#N)=C(N)N(c3cccnc3)C3=C2C(=O)CCC3)c(C)c1 (stereo not drawn) -5.44%
CC(C)(C)NC(=O)CSc1nc(O)cc(=O)[nH]1 6.41%
CCC1=NN(C(=O)Cc2ccc([N+](=O)[O-])cc2)C(O)(C(F)(F)F)C1 (stereo not drawn) 17.1%
CC1CN(c2ccccc2)CCN1Cc1nc(Cc2ccccc2)no1 (stereo not drawn) -4.62%
Cc1ccc(-c2csnn2)cc1 -3.52%
O=C(Nc1ccc(Cl)cc1)c1cncs1 -5.16%
COC(=O)CSC(=S)N1CCCC(C)C1 (stereo not drawn) -1.45%
COc1ccc(Nc2nc(OC)nc(OC)n2)cc1 2.78%
COc1ccc(Nc2c(C)cccc2C)cc1 -5.1%
Cc1ccccc1-n1c(-c2ccc(Cl)cc2)cnc1SCC(=O)NC1CCS(=O)(=O)C1 (stereo not drawn) -0.29%
Oc1ccc(-c2cn3c(n2)SCC3)cc1 1.62%
Cc1ccc(-c2cn3c(n2)SCC3)cc1 -0.83%
CC(=O)c1cccc(CN2CCN(Cc3ccc(C)cc3)C(CCO)C2)c1 (stereo not drawn) -2.61%
COC(=O)C(C)(C)ONC(=O)Nc1ccccc1Br 23.3%
CC1CCN(c2nc(-c3ccco3)c3c(c2C#N)CC(C)(C)OC3)CC1 27.3%
CC1(C)Cc2c(C#N)c(N3CCN(C(=O)c4ccccc4Cl)CC3)nc(-c3ccco3)c2CS1 15%
COC(=O)C1=C(C)Nc2nnnn2C1c1cc(OC)ccc1OC (stereo not drawn) -7.75%
CCCCN(CC)CCNC(=O)c1nn(-c2ccc(OC)cc2)c(=O)c2c1c1ccccc1n2C 6.38%
CCCOc1ccccc1C1NC(=O)NC(C)=C1C(=O)OCc1ccccc1 (stereo not drawn) -9.5%
CCCCOc1ccccc1C1NC(=O)NC(C)=C1C(=O)OCCOCC (stereo not drawn) 2%
CCc1nnc(NS(=O)(=O)c2ccc(NC(=S)Nc3ccc(F)cc3)cc2)s1 -0.27%
CCN1/C(=C/C(C)=C/c2sc3ccccc3[n+]2CC)Sc2ccccc21 -17.9%
CC[n+]1c(/C=C/C=C/N(C(C)=O)c2ccccc2)sc2ccccc21 8.36%
CCN(CC)CCN=C1CCCc2ccccc2N1 0.69%
O=C(Nc1cccc(S(=O)(=O)N2CCOCC2)c1)c1cc2ccccc2o1 -1.28%
CC(=O)Oc1ccc(/C=N/NS(=O)(=O)c2ccccc2)cc1 -10.3%
Cc1ccc(S(=O)(=O)c2c(N)n(Cc3ccco3)c3nc4ccccc4nc23)cc1C 5.39%
Cc1ccc(S(=O)(=O)c2c(N)n(Cc3ccco3)c3nc4ccccc4nc23)cc1 2.43%
Cc1ccn2c(/C=N/OCc3ccc(F)cc3)c(-c3ccc(Cl)cc3)nc2c1 -1.15%
CCCCN(CCCC)CC1OCc2ccccc2CO1 -2.33%
COc1ccc(-c2nn(-c3ccccc3)cc2CNC[C@H]2O[C@@H](n3cnc(C(N)=O)n3)[C@H](O)[C@@H]2O)cc1 12.8%
CCC(C)Nc1nc(C)nc2c1oc1ccccc12 (stereo not drawn) -0.82%
CC(=O)c1sc(=S)n(Cc2ccccc2)c1C -9.02%
COc1cc2c(cc1O)C(Cc1ccc(O)cc1)NCC2 (stereo not drawn) -2.34%
COc1cc2c(cc1OC)C(Cc1ccc(O)cc1)NCC2 (stereo not drawn) 16.4%
CC(Oc1ccccc1F)c1nnc(SCC(=O)NCc2ccc3c(c2)OCO3)o1 (stereo not drawn) -7.49%
COc1ccc(-n2cc(-c3ccc(Cl)cc3)[nH]c2=S)cc1 -54.3%
O=C(c1ccc(Cl)cc1)C1CCCN(Cc2cccn2-c2ccccn2)C1 (stereo not drawn) -9.46%
CCOc1cc(C(=S)N2CCOCC2)ccc1OC(=O)c1ccc(C)cc1 4.9%
N#C/C(=C(/O)COc1ccc(Cl)cc1)c1nc2ccccc2s1 5.6%
CCC(c1ccccc1)C(CC)c1cc(O)c(O)c(O)c1 (stereo not drawn) 27.3%
CC(C)NCC(O)c1cc(O)cc(O)c1 (stereo not drawn) 5.35%
CCC(NC(C)C)C(O)c1ccc(O)c(O)c1 (stereo not drawn) -1.98%
CC(C)NCC(O)c1ccc(NS(C)(=O)=O)cc1 (stereo not drawn) 4.04%
CNC[C@H](O)c1cccc(O)c1 -0.43%
COc1ccc([C@H](C)NC[C@H](O)c2ccc(O)c(NC=O)c2)cc1 26%
CN1/C(=C\C(=O)COC(=O)c2ccccc2O)C(C)(C)c2ccccc21 -8.33%
Cc1occc1-c1nnc(SCC(=O)Nc2ccccc2)n1C 1.99%
Oc1cccc(/C=N/N2CCN(c3ccccn3)CC2)c1 3.52%
CCN(CC)S(=O)(=O)c1cccc(-c2nn(-c3ccccc3)cc2/C=C(\C#N)C(=O)NCc2ccco2)c1 -3.43%
CCOc1ccc(CCNC(=O)C2CC=CCC2C(=O)OC(C)C)cc1OCC (stereo not drawn) 0.89%
CCOc1ccc(CCNC(=O)C2CCN(S(=O)(=O)N3CCC(C)CC3)CC2)cc1OCC -6.54%
CCOC(=O)c1[nH]c2cc(OC)c(OC)cc2c1NC(=O)CN1CCN(c2ccc(OC)cc2)C(C)C1 (stereo not drawn) 23%
Cc1cc(C(=O)N/N=C/c2ccc(-c3cccc(Cl)c3)o2)n[nH]1 -2.03%
Cc1ccc(-c2cc(N)n(-c3ccc(C)cc3)n2)cc1 -11.3%
Cc1ccc(-c2cc(N)n(-c3ccccc3)n2)cc1 -2.7%
CCOC(=O)c1ccc(N2C(=O)C3CC=C(C)CC3C2=O)cc1 (stereo not drawn) 24.6%
COc1ccc(C(=O)N/N=C/c2c(CO)cnc(C)c2O)cc1 8.42%
Cc1ncc(CO)c(/C=N/NC(=O)c2cc(Br)ccc2O)c1O 11%
O=C(N/N=C/c1cccnc1)c1ccccc1 -11.7%
O=C(N/N=C\c1cccnc1)c1ccccc1O -5.54%
Cc1ccc(NC2=NCCCCC2)cc1 0.64%
CCN(CC)C(=O)[C@H]1C[C@H](CC(=O)NC(C)(C)C)C(=O)N2CCc3c([nH]c4ccc(Cl)cc34)[C@]12C -8.68%
CNC(=O)CN(C1CCCCC1)S(=O)(=O)c1ccc(F)cc1 -2.39%
Cn1cccc1Cc1nnc(SCC(=O)NCc2ccco2)n1CCc1ccccc1 1.07%
Cn1cccc1/C=C1\CC(C(C)(C)C)C/C(=C\c2cccn2C)C1=O (stereo not drawn) 1.11%
CC1C/C(=C/c2cccn2C)C(=O)/C(=C/c2cccn2C)C1 (stereo not drawn) 32.9%
O=C1/C(=C/c2ccccc2)SC(=S)N1N1C(=O)C2CC2C1=O (stereo not drawn) -1.11%
CC(C)Cc1nnc(NC(=O)c2cccc(S(=O)(=O)N3CCN(C)CC3)c2)s1 3.22%
O=C(/C=C/c1ccccc1[N+](=O)[O-])OCC(=O)c1ccccc1 -4.21%
Cc1ccc(C(=O)CSc2nc3cccnc3n2C)cc1 6.72%
O=C(COc1cc(Cl)c(Cl)cc1Cl)NCCN1CCOCC1 8.15%
Cc1nnc(NC(=O)CCC(=O)NCc2ccco2)s1 6.21%
NC(=O)COC(=O)c1ccc(-c2ccccc2)cc1 -9.63%
NC(=O)COC(=O)c1ccc(C(=O)C(=O)c2ccccc2)cc1 4.49%
O=C(CSC(=S)N1CCOCC1)Nc1ncc2c(n1)CCCC2=O 1.41%
O=C(NCC(O)c1ccccc1)c1cccs1 (stereo not drawn) -7.1%
Cc1sc(NC(=O)c2ccco2)c(CN2CCN(c3ccccn3)CC2)c1C 17.2%
NC(=O)N/N=C/c1ccc(-c2ccc([N+](=O)[O-])cc2)o1 0.97%
O=C(O)c1cc(-c2ccc(/C=N/Nc3ccc([N+](=O)[O-])cn3)o2)ccc1Cl 5.44%
O=C(CCNC(=O)c1ccc([N+](=O)[O-])cc1)Nc1cc(Cl)ccc1N1CCOCC1 -3.46%
CCCCC(=O)NC(=S)Nc1cc(C(=O)O)ccc1OC 6.07%
CC(=O)NC(=S)Nc1cc(C(=O)O)ccc1Cl -3.72%
CCCCC(c1nnnn1CCOC)N1CCN(C(=O)c2ccco2)CC1 (stereo not drawn) 32.8% and -5.2%
Cc1ccc(CN(C)C(=O)CN2C(=O)NC3(CCCc4ccccc43)C2=O)c(C)c1 (stereo not drawn) -3.76%
CN(C)C(=O)CSc1nnc(Cc2ccccc2)n1Cc1ccco1 7.45%
O=C(Nc1cccc(-c2nnn(CC(=O)N3CCc4ccccc4C3)n2)c1)C1CCC1 -4.46%
CC(C)CC(=O)Nc1ccccc1-c1nnn(CC(=O)N2CCc3ccccc3C2)n1 10.6%
CC(=O)NCCOc1cccc2ccccc12 4.94%
CC(=O)NN1C(=O)/C(=C/c2ccc(C(C)C)cc2)SC1=S -3.47%
CC(=O)NN1C(=O)/C(=C\c2ccc(C)cc2)SC1=S -1.41%
CC(=O)NN1C(=O)/C(=C\c2ccccc2)SC1=S 1.87%
CC(=O)NN1C(=O)/C(=C\c2ccc(Cl)cc2)SC1=S 7.42%
